Source: PubChem
Most compounds without a hit are left out; they make up all but 11% or so of the library.
G9a inh = qHTS Assay for Inhibitors of Histone Lysine Methyltransferase G9a; 350,000 compounds, 8.8% hits; Histone-lysine N-methyltransferase EHMT2 (Homo sapiens), Q96KQ7; G9a H3K9 monomethylation, AlphaScreen, 2 h; Potency, µM (highest dose often 102 µM), inactives show at the highest dose activity, negative = inhibition, actives largely listed as inhibitors; further: potency means the concentration at half of the fitted maximal effect; on the % scale 0 is the no-effect control and ±100 the full control effect; nearly all actives have a fitted effect of over 75% in size
Target sequence (Q96KQ7 913-1193 limits assumed): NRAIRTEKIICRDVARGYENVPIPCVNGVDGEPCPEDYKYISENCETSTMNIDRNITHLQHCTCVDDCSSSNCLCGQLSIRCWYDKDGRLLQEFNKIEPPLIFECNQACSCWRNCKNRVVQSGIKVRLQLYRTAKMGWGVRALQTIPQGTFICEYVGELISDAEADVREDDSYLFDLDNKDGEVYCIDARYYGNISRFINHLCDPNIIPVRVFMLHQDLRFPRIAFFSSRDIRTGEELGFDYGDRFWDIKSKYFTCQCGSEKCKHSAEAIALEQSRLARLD
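AlphaScreen read-out: biotin-H3K9 peptide (500 nM) methylation by 20 nM enzyme with 20 uM SAM, 2 h at room temperature after 15 min compound preincubation; anti-monomethyl H3K9 antibody plus donor/acceptor beads, 10 min dark.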
JMJD2A Tudor inh = qHTS Assay for Inhibitors of JMJD2A-Tudor Domain | Lysine-specific demethylase 4A (Homo sapiens), O75164 | AlphaScreen JMJD2A-Tudor / H3K4me3 peptide binding | Potency, µM (titrated, usually from 114 µM), for the others: at the top dose activity change, negative = inhibition, usual class: inhibitors | 390,000 compounds, 4.4% hits | AID 504339, 2011; further: potency means the concentration at half of the fitted maximal effect; on the % scale 0 is the no-effect control and ±100 the full control effect; nearly all actives have a fitted effect of over 50% in size
BAZ2B inh = qHTS Assay for Inhibitors of BAZ2B. AlphaScreen BAZ2B-H3K14Ac peptide displacement. Potency, µM (titrated, usually from 114 µM), for inactives: at the top dose activity change, negative = inhibition, hits mostly inhibitors. AID 504333, 2011. 360,000 compounds, 4.4% hits; further: potency means the concentration at half of the fitted maximal effect; on the % scale 0 is the no-effect control and ±100 the full control effect; nearly all actives have a fitted effect of over 60% in size
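AlphaScreen displacement: compounds (up to 110uM) incubated 30 min at room temperature with a preformed 50 nM BAZ2B/50 nM biotinylated H3K14Ac peptide complex in PBS pH 7.4 with Tween-20. Donor and acceptor beads at 10 ug/mL final added, 20 min light-protected before reading.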
PLK1 PBD block = qHTS for Inhibitors of PLK1-PDB (polo-like kinase 1 - polo-box domain): Primary Screen; Serine/threonine-protein kinase PLK1 (Homo sapiens), P53350; Plk1 PBD binding of FITC phosphopeptide, fluorescence polarization; Potency, µM, without a hit: max response, negative = inhibition, hits mostly inhibitors; 360,000 compounds, 2.8% hits; AID 720504, 2013; further: potency means the concentration at half of the fitted maximal effect; series mostly up to about 57 µM; on the % scale 0 is the no-effect control and ±100 the full control effect; nearly all actives have a fitted effect of over 65% in size
HP1b chromo inh = HTS for Inhibitors of HP1-beta Chromodomain Interactions with Methylated Histone Tails; AlphaScreen HP1-beta / biotin-H3K9me3 peptide binding; AID 540317, 2011; Chromobox protein homolog 1 (Homo sapiens), P83916; Potency, µM (doses to about 114 µM), for the others: at the highest dose activity change, negative = inhibition, actives largely listed as inhibitors; 390,000 compounds, 0.56% hits; further: potency means the concentration at half of the fitted maximal effect; nearly all actives have a fitted effect of over 70% in size
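HP1-beta protein (50 nM final) preincubated 30 min at room temperature with biotinylated H3(1-18)K9me3 peptide (50 nM) in PBS pH 7.4, 0.01% Tween-20, then compound added for 30 min. AlphaScreen streptavidin donor/nickel chelate acceptor beads (10 ug/mL final), 30 min dark, luminescence read.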
VDR inhibitor = Inhibitors of the vitamin D receptor (VDR): qHTS. 400,000 compounds, 0.93% hits. Potency, µM, inactives show max response, negative = inhibition, actives largely listed as inhibitors. Vitamin D3 receptor (Homo sapiens), P11473. VDR-SRC2-3 peptide fluorescence polarization, 2 h; further: potency means the concentration at half of the fitted maximal effect; on the % scale 0 is the no-effect control and ±100 the full control effect
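Reagent solutions, kept cold and dark, are dispensed first; compounds are then pinned in at 23 nl, plates briefly spun, and incubated 2 h at ambient temperature. Inhibition of VDR–SRC2-3 peptide binding is read by fluorescence polarization.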
12-hLO 8HQ R1 = Cuvette-Based Assay for Inhibitors of 12-hLO (12-human lipoxygenase): 8HQ Series - Round 1. Potency, µM, most hits filed as inhibitors. 35 compounds, 60% hits. purified 12-hLO, cuvette UV 234 nm product formation. shares compounds with BAZ2B inh. AID 2163, 2009;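 active means compounds that slowed 12-hLO product formation enough to yield a measured IC50 potency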
JMJD2E inh-1 = Inhibitors of Human Jumonji Domain Containing 2E (JMJD2E): 8HQs - Round 1. shares compounds with BAZ2B inh. JMJD2E demethylase, FDH-coupled NADH fluorescence. Potency, µM (series often up to 57 µM), without a hit: at the top dose activity, negative = inhibition, most hits filed as inhibitors. 130 compounds, 89% hits
JMJD2E inh-2 = Confirmation qHTS Assay for Inhibitors of Human Jumonji Domain Containing 2E (JMJD2E). shares compounds with JMJD2A Tudor inh. Recombinant JMJD2E, FDH-coupled NADH fluorescence (FDH is formaldehyde dehydrogenase). Potency, µM (doses to about 56.8 µM), for the others: at the highest dose activity change, negative = inhibition, usual class: inhibitors. 140 compounds, 93% hits
FDH counter = Counterscreen for JMJD2E Inhibitors: qHTS Assay for Inhibitors of Formaldehyde Dehydrogenase (FDH). shares compounds with JMJD2A Tudor inh. FDH enzyme assay, NADH fluorescence kinetic. Potency, µM (series often up to 56.7 µM), without a hit: at the top dose activity, negative = inhibition, actives largely listed as inhibitors. 140 compounds, 10% hits. AID 2680, 2010
Target sequence (P46154 whole entry, looked up): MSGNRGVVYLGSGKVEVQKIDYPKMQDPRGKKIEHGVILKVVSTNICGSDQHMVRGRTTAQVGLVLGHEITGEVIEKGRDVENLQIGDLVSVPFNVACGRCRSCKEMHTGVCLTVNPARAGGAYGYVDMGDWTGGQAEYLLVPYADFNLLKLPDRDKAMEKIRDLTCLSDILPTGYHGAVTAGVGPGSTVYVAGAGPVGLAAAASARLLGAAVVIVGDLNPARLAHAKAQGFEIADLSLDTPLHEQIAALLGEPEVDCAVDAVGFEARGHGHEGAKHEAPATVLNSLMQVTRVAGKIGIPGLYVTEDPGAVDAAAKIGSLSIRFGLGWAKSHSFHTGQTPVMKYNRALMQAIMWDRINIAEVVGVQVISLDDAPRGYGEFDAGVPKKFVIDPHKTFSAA
JMJD2E MS inh = MALDI-TOF-MS Assay for Inhibitors of Human Jumonji Domain Containing 2E (JMJD2E). shares compounds with JMJD2A Tudor inh. recombinant JMJD2E demethylation, MALDI-TOF-MS. Potency, µM, actives largely listed as inhibitors. 45 compounds, 90% hits. AID 2688, 2010;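 active means compounds whose IC50 for blocking JMJD2E demethylation is below 100 µM; inconclusive means dose dependent effect but IC50 above 100 µM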
Starred values were filed as active, the others as inactive; ? = inconclusive; · = no result given; [ ] = dose if it differs, or a comment. Unless noted, the call rests on the fitted dose curve; in most records, active means well fitted curve in the direction sought with a large enough effect; inconclusive means small, poorly fitted or top-dose-only effect, or another doubt; inactive means no such curve, though single readings can be large; an effect the other way counts as inactive or inconclusive.

SMILES	G9a inh	JMJD2A Tudor inh	BAZ2B inh	PLK1 PBD block	HP1b chromo inh	VDR inhibitor	JMJD2E inh-1	JMJD2E inh-2	FDH counter	others
O=C(O)c1ccnc2c(O)cccc12	43%[12.7 µM]	·	1.8µM*	·	·	·	1.4µM*	1.4µM*	·	JMJD2E MS inh=8.2*
CN1CCN(NC(=S)Nc2ccccc2)CC1	?	?	-11%	1%	53%	-12%	·	·	·
Oc1cc(-c2cccnc2)cc2cccnc12	28%[12.7 µM]	25µM*	3.2µM*	·	61%	14%	5.6µM*	5.6µM*	-27%
CCC(=O)NC(c1ccc(C)s1)c1cc(Cl)c2cccnc2c1O (stereo not drawn)	·	-23%	·	·	·	·	-6%	10µM*	-9%	12-hLO 8HQ R1=3.5µM*
Oc1cccc2cc(N3CCCC3)cnc12	·	·	·	·	·	·	18µM*	18µM*	-9%
CCOc1ccc(C(=O)c2cn(CC(=O)Nc3ccc(OC)cc3)c3cc4c(cc3c2=O)OCCO4)cc1	-28%[59 µM]	-1%	0%	·	39%	-4%	·	·	·
Oc1cccc2cc(-c3ccccc3)cnc12	·	·	·	·	·	·	16µM*	16µM*	0%
CCC(=O)NC(c1ccc(F)cc1)c1cc(Cl)c2cccnc2c1O (stereo not drawn)	·	-12%	·	·	·	·	16µM*	16µM*	-18%
NC(=O)c1cccc(S(=O)(=O)N2CCCCC2)c1	-2%[59 µM]	-4%	14%	-5%	41%	1%	·	·	·
CN1CCN(c2cc(-c3cc(O)c4ncccc4c3)ccn2)CC1	1%[12.7 µM]	25µM*	7.9µM*	·	19%	1%	16µM*	16µM*	-9%
CN1CCN(C(=O)c2cccc(-c3cc(O)c4ncccc4c3)c2)CC1	-3%[12.7 µM]	50µM*	13µM*	·	51%	4%	16µM*	16µM*	-18%
CC(=O)Nc1nc2n(n1)C(c1ccc(F)cc1)C=C(c1ccc(Cl)cc1)N2 (stereo not drawn)	?	-6%	?	·	63%	2%	·	·	·
Oc1cccc2cc(Nc3ccccc3)cnc12	·	·	·	·	·	·	10µM*	10µM*	-18%
CCC(=O)NC(c1ccco1)c1cc(Cl)c2cccnc2c1O (stereo not drawn)	17%	?	45µM*	-5%	2%	-5%	6.3µM*	6.3µM*	-27%	12-hLO 8HQ R1=1µM*
O=C1CC(SCCO)C(=O)N1c1ccc(Oc2ccccc2)cc1 (stereo not drawn)	-6%[59 µM]	-7%	10%	-15%	45%	-7%	·	·	·
O=C(Nc1sc2c(c1C(=O)NCC1CCCO1)CCC2)c1cc(=O)c2ccccc2o1 (stereo not drawn)	4%[59 µM]	-22%	-12%	·	20%	0%	·	·	·
COc1ccc(NC(=O)C(C)N2C(=O)c3ccccc3C2=O)cc1S(=O)(=O)N1CCOCC1 (stereo not drawn)	-3%[59 µM]	-11%	-20%	6%	25%	8%	·	·	·
COc1ccccc1CNc1ccnc(-c2cccnc2)n1	-43%[0.501 µM]	·	·	·	·	?	·	·	·
NC(=O)c1ccc(O)c2ncccc12	·	13µM*	·	·	·	·	4.6µM*	4.6µM*	-9%	JMJD2E MS inh=90*
Oc1ccc(Oc2ccccc2F)c2cccnc12	·	50µM*	·	·	·	·	8.9µM*	13µM*	-9%	JMJD2E MS inh=17*
CCC(=O)NC(c1cccs1)c1cc([N+](=O)[O-])c2cccnc2c1O (stereo not drawn)	?	79µM*	7.9µM*	-8%	-8%	-19%	14µM*	14µM*	-18%	12-hLO 8HQ R1=0.8µM*
CC(=O)Nc1ccc(S(=O)(=O)N2CCCN(S(=O)(=O)c3ccc4c(c3)OCCO4)CC2)cc1	·	-14%	·	·	·	·	·	·	·
Oc1cc(Nc2ccccc2)cc2cccnc12	19%[12.7 µM]	?	?	·	17%	-11%	?	?	-18%
CCc1cccc(NC(=O)c2ccc3c(=O)n4nc(Nc5ccccc5OC)sc4nc3c2)c1	-25%[59 µM]	-6%	-19%	·	20%	1%	·	·	·
Cc1cc(C(=O)NCc2ccccc2Cl)c2c(C)nn(-c3ccccc3)c2n1	-15%[59 µM]	-1%	6%[57.1 µM]	·	-4%	6%	·	·	·
SMILES	G9a inh	JMJD2A Tudor inh	BAZ2B inh	PLK1 PBD block	HP1b chromo inh	VDR inhibitor	JMJD2E inh-1	JMJD2E inh-2	FDH counter	others
CC(Sc1nnc(COc2ccc([N+](=O)[O-])cc2)n1C)C(=O)O (stereo not drawn)	2%	-10%	-3%	-16%	5%	-12%	·	·	·
COc1cccc(CNC(=O)Cn2ncc3c4ccccc4n(Cc4ccccc4)c3c2=O)c1	-4%[59 µM]	3%	2%	·	31%	6%	·	·	·
CCCCn1c(N)c(N(CC(C)C)C(=O)C2CC(=O)N(c3ccc(C)cc3)C2)c(=O)[nH]c1=O (stereo not drawn)	?	-14%	-2%	-2%	-3%	4%	·	·	·
COC(=O)C1C(=O)C(C(=O)/C=C/c2ccccc2)C(=O)CC1(C)C (stereo not drawn)	?	-28%	-37%	-10%	29%	-3%	·	·	·
COc1ccc(NC(=S)N2CCN(Cc3ccco3)CC2)c(OC)c1	-10%[59 µM]	-12%	-1%	-9%	21%	-20%	·	·	·
O=C(Nc1ccccc1F)c1ccc(O)c2ncccc12	2%[12.7 µM]	·	20µM*	·	·	·	29µM*	35µM*	·	JMJD2E MS inh=41*
O=C(CC1C(=O)NCCN1Cc1ccccc1)NC1CCCCC1 (stereo not drawn)	·	·	·	-18%	·	·	·	·	·
CCN(CC)S(=O)(=O)c1ccc(N2CCCC2)c(NC(=O)Cc2ccc(OC)cc2)c1	?	-11%	-26%	0%	7%	8%	·	·	·
O=S(=O)(NCc1ccccc1F)c1ccc(O)c2ncccc12	·	·	·	·	·	·	23µM*	18µM*	-36%
